# From PubChem BioAssay
# CRFBP-R2 block: antagonists of CRF-binding protein/CRF-R2 receptor complex | 350,000 compounds, 0.59% hits | inhibition, % at 11.8 µM | HEK293 CRF-R2/CRF-BP, CRF-induced calcium fluorescence | AID 588475;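 active = inhibition of the ligand-induced calcium signal above about 50% at the single tested concentration, limit read from the data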
# ABHD5-PLIN5 inh: ABHD5-PLIN5 protein interaction inhibition; Split G. princeps luciferase complementation, luminescence, 4 h; inhibition, % at 4 µM; 360,000 compounds, 0.78% hits; AID 602281;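 active = inhibition above the mean inhibition across every tested compound plus 3 SD, cut at about 22% in these data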;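 note: 0% = DMSO only wells and the 100% control is not disclosed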
# TLR9-MyD88 inh: blocks human TLR9 binding to MyD88 | Q9NR96+Q99836 | CHO BLA complementation TLR9-MyD88, CCF4 FRET ratio | inhibition, % at 4.98 µM | 340,000 compounds, 0.21% hits | AID 504734;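 active = inhibition above the mean over all tested compounds plus 3 SD, cut at about 21% in these data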;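 note: 0% = DMSO only wells and 100% = clavulanate BLA inhibitor control wells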
# HTR2A ag: activates the mouse 5-HT2A serotonin receptor; 360,000 compounds, 0.66% hits; CHO-K1 mHTR2A beta-arrestin complementation, luminescence; percent of 30 µM serotonin response; activation, % at 7.6 µM;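 active = activation above a run cutoff, the mean activation of all tested compounds plus 3 SD, cut at about 14% in these data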;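 note: 0% = plate median of compound wells and 100% = 30 µM serotonin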
# TLR4 MyD88 comp: TLR4-MyD88 interaction inhibition in cells; 200,000 compounds, 0.18% hits; inhibition, % at 8.4 µM; AID 861; O00206+Q99836; HeLa CL3-4 TLR4/MyD88 BLA complementation, FRET ratio; in the data active = inhibition above about 25%;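 note: 0% = vehicle and 100% = reference inhibitor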
# NOD2-RIPK2 inh: inhibitors of human NOD2-RIPK2 interaction; CHO BLA complementation NOD2-RIPK2, CCF4 ratio; inhibition, % at 4.98 µM; 360,000 compounds, 0.38% hits; AID 624267; in the data active = inhibition above about 21%;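 note: 0% = vehicle only and 100% = reference blocker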
# ABHD5 PLIN5 conf: ABHD5-PLIN5 interaction inhibition, confirmed | shares compounds with ABHD5-PLIN5 inh | 2,200 compounds, 67% hits | inhibition, % at 4 µM | biochemical ABHD5-PLIN5 interaction, luminescence; in the data active = inhibition above about 23%;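 note: 0% = DMSO vehicle wells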
# HNF4 split-luc: active in HNF4 split-luciferase counter-screen for ABHD5-PLIN5 inhibitors | HNF4 dimerization, luminescence, biochemical | AID 651674 | inhibition, % at 4 µM | shares compounds with ABHD5-PLIN5 inh | 2,200 compounds, 77% hits;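 active = mean inhibition across replicate wells exceeding the computed hit threshold, cut at about 13% in these data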;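 note: light from luciferase halves that rejoin when HNF4 fusion proteins dimerize; 0% = DMSO only wells and the 100% control is not given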
# Target sequence (P41235 whole entry, looked up, the tested form may be a part): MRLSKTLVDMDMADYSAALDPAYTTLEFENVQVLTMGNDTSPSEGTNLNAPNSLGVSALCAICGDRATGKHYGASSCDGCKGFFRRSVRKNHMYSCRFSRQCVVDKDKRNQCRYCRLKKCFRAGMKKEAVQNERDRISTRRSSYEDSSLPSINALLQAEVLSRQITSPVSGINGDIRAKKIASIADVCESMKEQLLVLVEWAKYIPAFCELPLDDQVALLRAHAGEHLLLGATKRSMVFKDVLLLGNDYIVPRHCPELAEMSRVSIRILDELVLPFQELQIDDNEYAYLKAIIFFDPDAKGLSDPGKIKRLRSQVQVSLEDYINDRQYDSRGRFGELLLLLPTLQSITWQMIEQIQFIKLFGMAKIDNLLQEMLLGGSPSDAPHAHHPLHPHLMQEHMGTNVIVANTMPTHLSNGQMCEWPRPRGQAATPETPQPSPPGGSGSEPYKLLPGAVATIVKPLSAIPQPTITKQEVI
# * = called active by the depositor; · = not tested or not shown; ! = not confirmed by another sample. The list is not random: actives were taken first. Their share in the collection is about 2.4%.
SMILES,CRFBP-R2 block,ABHD5-PLIN5 inh,TLR9-MyD88 inh,HTR2A ag,TLR4 MyD88 comp,NOD2-RIPK2 inh,ABHD5 PLIN5 conf,HNF4 split-luc
CC(C)C[C@H](N)c1nnc(S(=O)(=O)Cc2cccc(F)c2)o1,39,38*,-1,-5,14,10,42*,76*
Cc1cc(F)ccc1-c1cc(C(=O)NCc2ccco2)[nH]n1,·,0,·,-6,·,0,·,·
CC1CN(C(=O)COC(=O)/C=C/c2ccc(C(F)(F)F)cc2)CC(C)O1 (stereo not drawn),8,0,-4,3,·,-10,·,·
CCCCCn1c(=NC(=O)c2ccco2)c(C(=O)OCC)cc2c(=O)n3ccccc3nc21,34,56*!,-7,-2,-13,-5,18,25*
COc1ccc(CN2C(=O)C(CC(=O)NCCCCc3ccccc3)CC(C(=O)N(C)C)=C2C)cc1 (stereo not drawn),-1,6,5,-7,·,0,·,·
CCCC(=O)Nc1nnc(S(=O)(=O)N(C)Cc2ccco2)s1,-1,41*,-9,-3,·,-2,30*,56*
Cc1cc(C(=O)NNC(=O)/C=C/c2ccco2)c(C)o1,11,42*,5,10,·,-8,66*,49*
CCCCn1c(SCC(=O)NCc2ccco2)nnc1-c1ccoc1C,-24,24*,10,-2,-11,9,55*,28*
COc1cc(C2Oc3ccccc3C=C2[N+](=O)[O-])cc(OC)c1OC (stereo not drawn),-8,40*,·,5,·,2,95*,94*
Cc1ccsc1CN(C(=O)c1ccccc1)C1CCS(=O)(=O)C1 (stereo not drawn),-7,0,-2,-2,·,-8,·,·
CSCCC(c1nc2ccccc2[nH]1)n1c(=O)c(-c2ccco2)nc2ccccc21 (stereo not drawn),·,34*,·,4,·,1,34*,40*
CC(=O)NCCNc1nc2cc(-c3ccccc3C)sc2c(=O)n1C,·,3,·,4,·,4,·,·
N#Cc1cc2cc(Cl)ccc2[nH]c1=O,·,-7,·,3,·,2,·,·
COc1ccc(C(NC(=O)/C=C/c2ccco2)c2ccc(OC)c(OC)c2)cc1OC,15,24*,4,3,-1,-1,59*,54*
COc1ccc(OC)c(/C=N/N(C)c2ccccc2)c1,-5,-9,-2,-7,4,0,·,·
CC(=O)C1=NN(c2ccccc2)C(c2cccs2)N1c1ccc(N(C)C)cc1 (stereo not drawn),37,0,-3,0,-10,-4,·,·
CCCNC(=O)Cn1sc2nc(C)cc(C)c2c1=O,-7,45*,-6,0,·,9,30*,107*
NC(Cc1ccc(Cl)cc1)c1csc(NC(=O)NCC2CCCCC2)n1 (stereo not drawn),·,2,·,-1,·,2,·,·
CCc1cc2c(=O)n(Cc3ccco3)c(SCc3c(C)noc3C)nc2s1,32,26*,2,-1,4,-3,30*,51*
CCN(CC)CCN(Cc1cc2cc3c(cc2[nH]c1=O)OCO3)C(=S)NCC(C)C,-1,0,0,9,·,4,·,·
CCN(CC)C(=O)C1=C(C)N(CCCOC)C(=O)C(CC(=O)NCCCCc2ccccc2)C1 (stereo not drawn),-2,2,-8,-2,·,11,·,·
O=C(O)c1ccccc1NS(=O)(=O)c1cccc(C(F)(F)F)c1,24,4,-3,3,6,0,·,·
CCOC(=O)C1(C)CCCN(C(=O)c2cc(C)oc2C)C1 (stereo not drawn),·,4,·,-2,·,-11,·,·
Cc1cn([C@@H](CCCCNC(=O)OC(C)(C)C)C(=O)NCCCCCCCCCCC(=O)N2CCN(C(=O)OC(C)(C)C)CC2)nn1,-10,24*,-6,11,·,-1,3,-10
CC1=C(C(=O)N2CCOCC2)CC(CC(=O)NCCCN(C)C)C(=O)N1CCCN1CCCC1=O (stereo not drawn),·,-6,·,1,·,-12,·,·
SMILES,CRFBP-R2 block,ABHD5-PLIN5 inh,TLR9-MyD88 inh,HTR2A ag,TLR4 MyD88 comp,NOD2-RIPK2 inh,ABHD5 PLIN5 conf,HNF4 split-luc
O=C(NCc1ccccc1)C1C(c2ccccc2)=Nc2ccccc2N1C(=O)c1cccnc1 (stereo not drawn),·,-1,·,-4,·,4,·,·
Cc1ccc(NC(CC(=O)c2ccccc2)C(=O)O)cc1Cl (stereo not drawn),21,29*,1,-1,·,4,-2,40*
Cc1cccc2nc(CSc3ccccc3N)cn12,-21,-1,-8,-1,-9,-4,·,·
CC(=O)c1cc(Cl)ccc1OC(=O)c1ccco1,5,10,4,6,1,-1,·,·
CCCCN(CCCC)C(=O)CSc1nnc(-c2cc(OC)c(OC)c(OC)c2)o1,11,-2,-9,0,5,2,·,·
CCNc1ccc(Br)cc(C(=O)/C=C/c2ccc3c(c2)OCO3)c1=O,-7,19,3,-1,2,-2,·,·
Cc1cccc(C)c1NC(=O)C(c1ccnc2ccccc12)n1c(=O)c(-c2ccccc2)nc2ccccc21 (stereo not drawn),·,2,·,1,·,-5,·,·
CC(C)c1ccc(C2C3=C(CC(C)(C)CC3=O)NC3=C2C(=O)c2ccccc23)cc1 (stereo not drawn),-26,29*,2,-11,-1,4,42*,63*
COc1ccc(/C=C/c2cc(-c3ccc(C)cc3)o[n+]2C)cc1,-27,28*,4,-5,0,-4,44*,31*
COc1ccc(-c2cccc(N3CCN(c4ccccn4)CC3)n2)cc1OC,·,0,·,8,·,-1,·,·
Fc1ccc(C2CC(c3ccco3)=Nc3ccccc3S2)cc1 (stereo not drawn),0,46*,-3,1,-5,3,0,69*
O=C(Nc1ccc2c(c1)OCCO2)c1cc(F)c(F)cc1Cl,7,24*,1,-3,·,1,2,-1
CCOC(=O)C1=C(C)N(c2ccccc2)C(=O)/C1=C\c1ccc(O)c(OC)c1,-12,26*,1,5,·,-9,39*,49*
CCN1C(=O)N/C(=C/c2ccc(C)o2)C1=O,13,42*,6,-3,9,3,27*,89*
CC(=O)C(=Cc1cccc(C#N)c1)C(=O)c1ccccc1,·,61*,·,1,·,-6,95*,87*
